According to PubChem BioAssay (NCI):
This is part of a sample that, as a whole, favours compounds with a hit. Of some 83,000 tested, about 20% had one in any assay.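 Values shown are percent growth following 48 h exposure of cells in 96-well plates to a single concentration of compound; below 10 was considered active.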 Values without a mark were called inactive. The source made the active and inactive calls.

How the values were obtained:
Test in all cases: NCI-60 one-dose screen, 48 h (100 = growth as untreated, 0 = no growth, -100 = all killed)
HOP-92 NSCLC = conditions: 10 µM unless noted
NCI-H522 lung = conditions: 10 µM unless noted
A549/ATCC NSCLC = conditions: 10 µM unless noted
M14 melanoma = conditions: 10 µM unless noted
SK-MEL-2 melanoma = conditions: 10 µM unless noted
EKVX NSCLC = conditions: 10 µM unless noted
TK-10 renal = conditions: 10 µM unless noted
CCRF-CEM leukemia = conditions: 10 µM unless noted
RPMI-8226 leukemia = conditions: 10 µM unless noted
OVCAR-5 ovarian = conditions: 10 µM unless noted
OVCAR-4 ovarian = conditions: 10 µM unless noted
SK-OV-3 ovarian = conditions: 10 µM unless noted
IGROV1 ovarian = conditions: 10 µM
HS 578T breast = conditions: 10 µM unless noted
HCT-116 colon = conditions: 10 µM unless noted
COLO 205 colon = conditions: 10 µM
ACHN renal = conditions: 10 µM unless noted
SR leukemia = conditions: 10 µM
NCI/ADR-RES ovarian = conditions: 10 µM unless noted

Compound	growth (HOP-92 NSCLC)	growth (NCI-H522 lung)	growth (A549/ATCC NSCLC)	growth (M14 melanoma)	growth (SK-MEL-2 melanoma) [%]	growth (EKVX NSCLC) [%]	growth (TK-10 renal) [%]	growth (CCRF-CEM leukemia)	growth (RPMI-8226 leukemia)	growth (OVCAR-5 ovarian) [%]	growth (OVCAR-4 ovarian) [%]	growth (SK-OV-3 ovarian)	growth (IGROV1 ovarian) [%]	growth (HS 578T breast)	growth (HCT-116 colon)	growth (COLO 205 colon)	growth (ACHN renal) [%]	growth (SR leukemia)	growth (NCI/ADR-RES ovarian)
CCCCCCCCCCCCOc1ccc(C(=O)Oc2ccc(CSP3(=O)OCC4OC(n5cnc6c(N)ncnc65)C(F)C4OP(=O)(O)OCC4OC(n5ccc(=O)[nH]c5=O)C(F)C4O3)cc2)cc1 (configuration not stated)	86.9%	69.4%	98.3%	86.2%	86.6	107	77.5	68.3%	72.2%	115	54.2	110%	97	117%	83.2%				
C/C(=C\c1cc(C(F)(F)F)n(-c2ccc(N)cc2)n1)[C@@H]1C[C@@H]2O[C@]2(C)CCC[C@H](C)[C@H](O)[C@@H](C)C(=O)C(C)(C)[C@@H](O)CC(=O)O1	37.9%		1.71% (active)	-14.3% (active)		31.8		12.8%	3.83% (active)	14.7	44.7	2.26% (active)		-11.5% (active)	5.82% (active)	-45% (active)	31.9	-16.4% (active)	7.67% (active)
CCCCCCCCCCOc1ccc(C(=O)Oc2ccc(CSP3(=O)OCC4OC(n5ccc(=O)[nH]c5=O)C(F)C4OP(=O)(O)OCC4OC(n5cnc6c(N)ncnc65)C(F)C4O3)cc2)cc1 (configuration not stated)	85.4%	71.1%	85.9%		76.3	111	92	87.1%	82.6%	116	58.8	97.8%	95.3	111%	79.9%			25.4%	105%
O=c1[nH]c2cc(Cl)ccc2n1C1CCN(CCCC(c2ccc(F)cc2)c2ccc(F)cc2)CC1	-37.7% (active)	-56.4% (active)		-52.2% (active)	16.8	61.5	13.1	-39.3% (active)	-52.8% (active)	76.3	56.6	78.1%		-80.6% (active)	3.23% (active)	-88.3% (active)	48.5	16.2%	51.9%
COC1=CC(=O)OC(CCc2ccc3c(c2)OCO3)C1 (configuration not stated)		76.9%	96%	104%	97.4	122	102	85.4%	107%	101	106	112%	116	109%	106%	108%	107		120%
c1ccc(CCN2CCCCC2Cc2ccccc2)cc1 (configuration not stated)	100%	83.5%		94.7%	87.7	93.4	96.6	105%	107%	83	115	106%	92.5	116%	78.1%		94.6	88.5%	87.8%
O=[N+]([O-])c1ccccc1N1CCNCC1		88.6%	95%	97.8%	106	104	96.2	112%	118%	94	99.4		85	107%		104%	105	88.5%	
CC(=O)N(C)C1=Nc2ccc(Cl)cc2C(c2ccccc2)=[N+]([O-])C1	92.5%		106%	114%	95.8	115		125%	113%	102	114	102%	106	111%		105%	98.7	86.1%	
